Source: PubChem
D2 antag = antagonizes the human D2 dopamine receptor. P14416. HEK293 TREx D2 cells, calcium flux, dopamine EC80. inhibition, % at 10 µM. 340,000 compounds, 2% hits. AID 485344; in the data active means inhibition above about 30%; inactive means below that, where a call was filed
Target sequence (P14416 whole entry, looked up): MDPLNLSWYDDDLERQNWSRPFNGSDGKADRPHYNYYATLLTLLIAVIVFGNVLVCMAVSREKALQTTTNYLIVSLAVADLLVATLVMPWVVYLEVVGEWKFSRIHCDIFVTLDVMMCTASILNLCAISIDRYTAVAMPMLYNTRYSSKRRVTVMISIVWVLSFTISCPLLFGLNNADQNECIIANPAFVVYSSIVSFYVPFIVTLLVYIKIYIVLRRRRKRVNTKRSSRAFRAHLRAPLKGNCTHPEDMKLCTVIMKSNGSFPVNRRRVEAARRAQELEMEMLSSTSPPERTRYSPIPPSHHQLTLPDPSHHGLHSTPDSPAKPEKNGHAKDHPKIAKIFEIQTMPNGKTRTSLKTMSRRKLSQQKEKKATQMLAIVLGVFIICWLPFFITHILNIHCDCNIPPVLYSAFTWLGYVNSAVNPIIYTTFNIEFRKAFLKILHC
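Calcium flux kinetic readout in an inducible HEK293 TREx D2 line plated overnight at 30 C. After 180 s compound exposure, an EC80 dopamine challenge follows with another 180 s kinetic read to detect antagonism.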
D2 PAM-1 = D2 dopamine receptor (human) potentiation; HEK293 T-REx D2, calcium flux, EC20 dopamine potentiation; 340,000 compounds, 0.34% hits; P14416; potentiation, % at 10 µM; AID 485347;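 active means potentiation over 3 SD above the plate norm, cut at about 30% in these data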
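Tetracycline-induced Hek293 Trex D2 cells, force-coupled to calcium, loaded with no-wash calcium dye. Compound added with 180 s kinetic read for agonism, then EC20 dopamine and a further 180 s read for potentiation.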
D2 ag-1 = activates the human D2 dopamine receptor; P14416; 340,000 compounds, 0.53% hits; activation, % at 2 µM; HEK293 T-REx D2 cells, calcium flux agonist mode;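 active means activation over 3 SD above normal in the single-dose calcium agonist read, cut at about 30% in these data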
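Tetracycline-induced HEK293 T-REx cells with force-coupled D2 receptor, plated overnight at 30 C, loaded with no-wash calcium dye. After a 10 s baseline, compound was pin-added and calcium flux read kinetically for 180 s; calcium rises flagged agonists.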
D2 ag-2 = human D2 receptor agonism in beta-arrestin assay; P14416; DiscoveRx PathHunter D2 beta-arrestin, luminescence, 90 min; 100% = 57 uM dopamine signal; activation, % (concentration not given with the values); 360,000 compounds, 0.084% hits; AID 624465; in the data active means activation above about 40%; inconclusive means between about 15% and that limit
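Agonist mode: compounds alone added to overnight-plated D2 PathHunter cells for 90 min at 37 C, with 57 uM final dopamine (EC100) defining full response. Beta-arrestin recruitment detected by chemiluminescent reagent, read after 1 h at ambient temperature.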
D2 PAM-2 = positive allosteric modulators of human D2 dopamine receptor | P14416 | DiscoveRx D2 beta-arrestin cells, luminescence, 90 min; 100% = 57 uM dopamine signal | potentiation, % (concentration not given with the values) | 360,000 compounds, 0.23% hits | AID 624464; in the data active means potentiation above about 50%; inconclusive means mostly about 30% to 49%
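D2 cells co-treated with compound plus 50 nM dopamine (EC20) for 90 min at 37 deg C to detect potentiation. Beta-arrestin recruitment was read as enzyme-fragment luminescence after 1 h at ambient temperature. Full response was set by 57 uM dopamine.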
Of the large screens only hits and unclear results are named; the others gave an inactive call. The list is not random: actives were taken first. Their share in the collection is about 2.4%.

O=C(COC(=O)CCN1C(=O)C2CC=CCC2C1=O)NCCc1ccc(F)cc1 (stereo unspecified)	D2 antag 37.1
Cc1cc(=O)[nH]c(N2CCCNCC2)n1	none
O=C1c2ccccc2C(=O)N1CCCc1nc(-c2ccccn2)no1	D2 antag 36
CC1CCCCC1NC(=O)CN1CCN(Cc2ccccc2Cl)C1=O (stereo unspecified)	none
O=C(C1CC1)N(Cc1ccco1)c1nc(-c2ccccc2)cs1	D2 PAM-1 30
CC1CN(CCCCOc2ccc(Cl)c3ccccc23)CC(C)O1 (stereo unspecified)	D2 antag 58.3
COc1cc2c(cc1OC)CN(CC(=O)NC(=O)NCc1ccccc1)CC2	none
Cc1ccsc1C=Nc1ccc(O)cc1	D2 ag-2 inconclusive, D2 PAM-2 75.0
CCOc1ccc(N(C(=O)c2snc(C(N)=O)c2N)C(C(=O)NC2CCCC2)C(C)C)cc1 (stereo unspecified)	D2 PAM-1 31
CC(=O)c1c(C)[nH]c(C(=O)N(C)CC(=O)Nc2ccc(Cl)c(C(F)(F)F)c2)c1C	D2 antag 39.3
O=C(CNS(=O)(=O)c1ccccc1)OCC(=O)c1ccc(F)cc1	D2 PAM-1 36
O=C(N=NC(=O)c1ccc2c(O)n(C3CCCCC3)c(O)c2c1)c1cccnc1	D2 PAM-1 39.9
CCCC(=O)CN1C(=O)C2(OCCO2)c2ccccc21	D2 PAM-1 36.0
COc1ccc(C(=O)Nc2nnc(C)s2)cc1S(=O)(=O)N1CCOCC1	none
Cc1c(CC(=O)NC(C)C)c(=O)oc2cc3c(cc12)CCC(C)(C)O3	none
O=C(CCN1CCN(c2ccccc2)CC1)Nc1ccc(Cl)cc1	none
COC(=O)c1c(NC(=O)CN2CCN(c3ccccc3OC)CC2)c2c(C)cccc2n1C	D2 ag-1 52 (no result: D2 ag-2, D2 PAM-2)
Cc1ccc(C)c(N2N=C(C(=O)O)CCC2=O)c1	none
CCCCC[n+]1ccn(C2=C([O-])c3ccccc3C(=O)/C2=N\S(=O)(=O)c2ccc(Cl)cc2)c1	none
COc1cccc(C2=NOC(C(=O)Nc3ccc4c(c3)OCO4)C2)c1OC (stereo unspecified)	D2 antag 60
O=C(COc1ccc(Cl)cc1)Nc1ccc2[nH]ncc2c1	D2 antag 34
Cc1nonc1NC(=O)CSc1nc(C2CCCCC2)nc2ccccc12	D2 antag 53.5
COc1ccccc1N1CCN(C2CCCN(Cc3cccc(O)c3)C2)CC1 (stereo unspecified)	D2 antag 49
Cn1c(=O)c2c(ncn2CC(=O)OCC(=O)Nc2cc(Cl)ccc2C#N)n(C)c1=O	none (no result: D2 antag, D2 PAM-1, D2 ag-1)
Cc1ccc(C2=CC(=O)C[C@H](c3ccc(F)cc3)C2)cc1	none
O=c1oc2cc(O)ccc2cc1-c1nc2c(s1)CCc1ccccc1-2	D2 antag 80, D2 ag-1 141
CCOc1ccccc1N1CCN(C(=O)c2ccc(-c3ccc(OC(C)=O)cc3)cc2)CC1	D2 antag 31
CC(C)OP(=O)(c1ccc(N(C)C)cc1)C(O)c1ccncc1 (stereo unspecified)	D2 antag 32
CN(C)CCCOc1cccc(Cl)c1	none
CCc1cccc(NC(=O)CCNS(=O)(=O)c2ccc3c(c2)CCN3C(C)=O)c1	none (no result: D2 antag, D2 ag-2, D2 PAM-2)
C#Cc1cccc(N2C(=O)C3C4C=CC(C3C2=O)C2C(=O)N(c3cccc(C#C)c3)C(=O)C42)c1 (stereo unspecified)	none (no result: D2 antag, D2 PAM-1, D2 ag-1)
Cc1ccc(CNC(=O)c2ccc(CS(=O)(=O)c3ccccc3C)o2)cc1	none
COc1ccc(NC(=O)CC2C(=O)N(c3ccc(F)cc3)C(=S)N2NC(=O)c2ccc(Cl)cc2)cc1 (stereo unspecified)	D2 antag 37.4
COc1ccccc1-c1oc2ccccc2c1C#CC(C)(C)O	D2 antag 52
CC(=O)NC(c1cccc(F)c1)c1nc(-c2ccccc2)cs1 (stereo unspecified)	none (no result: D2 antag, D2 PAM-1, D2 ag-1)
O=C(NCC1CCOCC1)c1ccc2nc(Cc3cccc(Cl)c3)oc2c1	D2 antag 61
O=C(NCCN1CCC(Cc2ccccc2)CC1)C1CCCN(S(=O)(=O)c2cnc[nH]2)C1 (stereo unspecified)	none
COc1ccc(O)c(CN2CCCC(N3CCN(c4ccccc4OC)CC3)C2)c1 (stereo unspecified)	none
COc1ccccc1C1CCN(Cc2c(C)[nH]c3ccccc23)CC1	D2 antag 56
Cc1ccc(-c2nnc(Nc3ccc(OCC(N)=O)cc3)c3ccccc23)cc1S(=O)(=O)N(C)C	none (no result: D2 antag, D2 ag-2, D2 PAM-2)
CCCOc1ccc(-c2c(C(=O)N/N=C/c3ccc(C)cc3)nnn2-c2nonc2N)cc1	none
COc1cccc(-c2noc(C3CCCN(C(=O)c4ccc(F)cc4F)C3)n2)c1 (stereo unspecified)	D2 antag 32.7
COc1ccc(NC(=O)CSc2nc3c(cc2C#N)CN(C)CC3)cc1	none
CC1=C(c2ccc(C(C)C)cc2)S(=O)(=O)NC1=NCc1ccccc1C	none (no result: D2 antag, D2 ag-1, D2 ag-2, D2 PAM-2)
N/C(=N\OC(=O)c1ccc2ccccc2c1)c1cccc([N+](=O)[O-])c1	D2 ag-2 inconclusive, D2 PAM-2 108
CCc1cccc(N=c2c([N+](=O)[O-])nn(-c3ccc(Cl)cc3)n2O)c1	D2 PAM-2 87
CCc1ccc(NC(=O)CSc2nc3c(sc4ccccc43)c(=O)n2CCCOC(C)C)cc1	none (no result: D2 antag, D2 ag-2, D2 PAM-2)
CCCOc1ccc(N/C=C/C(=O)c2cc(OC)c(OC)c(OC)c2)cc1	D2 PAM-2 83
O=C(c1cc(F)ccc1F)C1CCCN(C(=O)CCc2cnccn2)C1 (stereo unspecified)	D2 antag 37.9
COCCn1cnc2c1c(=O)n(Cc1ccccc1C#N)c(=O)n2Cc1ccccc1	D2 PAM-1 36
Cn1c(CN2CCCCC2)nc2cc(NC(=O)c3ccccc3)ccc21	D2 antag 36, D2 ag-1 34, D2 ag-2 inconclusive
COCCn1c(=O)[nH]c2cc(C(=O)OC)ccc2c1=O	none
COc1ccc(CCNC(=O)NC2CCCCC2)cc1	D2 antag 31
Cc1ccc(S(=O)(=O)N(C)c2ccccc2)cc1	none
Cc1cccc(N2C(S)=C(C#N)C(=O)NC2c2ccco2)c1 (stereo unspecified)	none
CCC(C(=O)Nc1ccc(C(C)=O)cc1)n1cnc2nc3c(cc2c1=O)CCCC3 (stereo unspecified)	none (no result: D2 antag, D2 ag-2, D2 PAM-2)
CCN(CC)S(=O)(=O)c1cccc(-c2nnc(SCC(=O)c3cc(C)n(C4CC4)c3C)o2)c1	none
CCOc1ccc2[nH]c3c(NCCOC)ncnc3c2c1	D2 PAM-1 31
O=[N+]([O-])c1ccc(S(=O)(=O)N2CCC3(CC2)OCCN3S(=O)(=O)c2cccs2)cc1	D2 PAM-2 72.3
Cc1cccc(Cn2c(CN3CCCC(C)C3)nc3c2c(=O)n(C)c(=O)n3C)c1 (stereo unspecified)	none (no result: D2 antag, D2 ag-2, D2 PAM-2)
CC(C)CC(=O)Nc1ccc(C(=O)OCc2cc(=O)n3nc(C(C)C)sc3n2)cc1	none (no result: D2 antag, D2 ag-2, D2 PAM-2)
CC(C)(C)c1ccc(C(=O)Nc2ccc([N+](=O)[O-])cn2)cc1	D2 antag 36
CCc1ccccc1N(C)C(=O)C1CCCN(c2ncnc3c2nc2n3CCCCC2)C1 (stereo unspecified)	none (no result: D2 antag, D2 ag-2, D2 PAM-2)
Cc1nc2ncnn2c(C)c1CCC(=O)NCc1ccccc1Cl	none (no result: D2 antag, D2 ag-2, D2 PAM-2)
